Source: PubChem BioAssay (Broad Institute)
Only some compounds are listed: those with a hit (about 2.2% of all), similar ones and a draw of the others.
PAX8 inh HTS: inhibitors of PAX8 transcriptional activity in RMG-I cells. AID 652154. inhibition, % at 12.6 µM. RMG-I TPO-luciferase reporter, SteadyGlo, 24 h. 1.2% of 360,000 active;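 active = mean replicate inhibition at least 60% with every replicate also reaching 60%; inconclusive = only one of the two criteria is met; inactive = mean below 60% and not all replicates reaching 60%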;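 note: luciferase light reporting Pax8 driven TPO promoter activity; plate controls were median of neutral control wells for no effect and mitoxantrone controls for full effect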
EWS-Fli block: blocks EWS/Fli oncoprotein-driven transcription. A673 NR0B1-luciferase reporter, viability-normalised. inhibition, % at 12.6 µM. 0.67% of 350,000 active;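 active = mean inhibition of at least 50% after viability correction, with every replicate also passing that limit; inconclusive = mean reaches 50% but only one of two replicates passes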;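 note: firefly luciferase signal divided by Alamar Blue viability fluorescence both relative to DMSO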
LGR2 antag: Drosophila LGR2 receptor signaling inhibition; HEK293 LGR2, CRE-luciferase, bursicon-stimulated, 4 h; inhibition, % at 9.99 µM; 0.35% of 380,000 active; AID 720647;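 active = drop in luminescence signal, shown as inhibition above about 50% in the replicate tests, limit read from the data, passing the limit was not always enough; inconclusive = probably only some replicates passing the limit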;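 note: agonist challenge used bursicon conditioned medium at about half maximal strength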
TRPM1 prom inh: reduces MITF-dependent TRPM1 promoter luciferase signal | SK-MEL-5 TRPM1 promoter luciferase, 24 h | inhibition, % at 12.5 µM | 0.83% of 330,000 active;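 active = mean inhibition across replicates of 60% or more, whatever share of single replicates reaches that level; inconclusive = some that reach 60%, reason not given; inactive = mean inhibition across replicates below 60%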
PGC1a acetyl inh: PGC1a acetylation modulation, inhibitor mode | inhibition, % at 15.6 µM | 0.17% of 350,000 active | U2OS PGC1a acetylation, AlphaScreen anti-acetyl-lysine; with virally co-expressed GCN5 acetyltransferase;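 active = every replicate shows inhibition of at least 40%; inconclusive = mean inhibition at least 40% but some replicate below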;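 note: 0% = neutral control wells and 100% = positive control wells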
EBV LMP1 NFkB: inhibitors of Epstein-Barr LMP1-induced NF-kappaB reporter; LMP1-induced NF-kappaB luciferase reporter cells, luminescence; inhibition, % at 12.5 µM; 0.69% of 350,000 active; AID 504558; in the data active = inhibition above about 41%; inconclusive = no clear call, values can overlap the other calls;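 note: 0% = neutral control wells and 100% = reference inhibitor control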
DNA binding: binds DNA displacing acridine orange; shares compounds with EWS-Fli block; salmon sperm DNA acridine orange fluorescence polarization; AC35, µM (top dose mostly 68 µM), inactives show at the top dose activity change, negative = DNA binding; 2% of 640 active; AID 720586;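 active = fitted curve reaches a 35% signal fall AC35 below twice the sample's top valid tested dose, actives reach about 48 µM in these data; inactive = the rest, including activity in the rising direction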;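 note: lower polarization ratio signals compound binding to DNA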
* = called active by the depositor; ? = inconclusive; / = no result shown.

SMILES	PAX8 inh HTS	EWS-Fli block	LGR2 antag	TRPM1 prom inh	PGC1a acetyl inh	EBV LMP1 NFkB	DNA binding
CC(=O)N1CCCC(c2cc(C(=O)Nc3ccccc3)no2)C1 (centres undefined)	?	75*	88*	/	7	/	-2%
O=C(N/N=C/c1ccc[nH]1)c1cc(-c2ccc(Cl)cc2)nc2ccccc12	9	54*	10	16	9	-12	-6%
COc1cccc(OC)c1C(=O)Nc1cc(C)nn1-c1nc2ccccc2[nH]1	15	59*	6	7	/	18	2%
O=C(CCN1CCCCC1)NCC[C@H]1CC[C@@H](NC(=O)c2ccc(F)cc2)[C@@H](CO)O1	-16	11	8	/	11	/	/
CCN(Cc1ccccc1)c1ccc(/C=N/N=C(N)N)cc1	/	57*	62*	64*	/	-10	-12%
Cc1ccc2nc(-c3ccc(NC(=O)Cc4cccs4)cc3)[nH]c2c1	/	-75	-55	-46	-9	-38	/
Cc1ccc(C(CC(=O)O)Nc2nc(N3CCOCC3)nc(N3CCOCC3)n2)cc1 (centres undefined)	-8	65*	-4	4	/	4	-4%
C/C(=N\N(c1ccccc1)c1ccccc1)c1ccco1	6	58*	14	-12	1	-10	0%
C[C@@H]1CN([C@@H](C)CO)C(=O)Cc2cc(NS(=O)(=O)c3cccs3)ccc2O[C@H]1CN(C)Cc1ccc(Cl)c(Cl)c1	/	59*	31	/	10	/	-9%
COC(=O)C1=C(C)N(Cc2cccc(C(F)(F)F)c2)C(=NCc2ccc(OC)cc2)NC1c1cccc(F)c1 (centres undefined)	99*	50*	16	/	/	/	0%
C[C@@H]1CN([C@@H](C)CO)C(=O)c2cc(C#CC(C)(C)O)cnc2O[C@@H]1CN(C)C(=O)C1CCC1	/	-18	-4	/	5	/	/
O=C(NOCc1ccccc1)c1ccc(Cl)cc1Cl	11	50	82*	11	-2	46*	/
COc1ccc(CC(N)c2csc(NC(=O)Nc3cccc(C(F)(F)F)c3)n2)cc1 (centres undefined)	-3	53*	-4	/	1	/	-4%
CN(Cc1ccco1)c1ncnc2ccc(-c3ccc4c(c3)OCO4)cc12	6	3	/	24	/	4	/
COc1ccc(Cn2cc3c(-c4ccc(F)cc4)nnc-3c3cc(OC)c(OC)cc32)cc1	92*	66*	31	83*	16	69*	-25%
C[C@H](CO)N1C[C@H](C)[C@H](CN(C)Cc2ccc(C(=O)Nc3ccccc3N)cc2)Oc2ccc(N(C)C)cc2C1=O	76*	65*	-18	/	-34	/	3%
COc1ccc(C(=O)/C=C/C(=O)N(Cc2ccc3c(c2)OCO3)C(C(=O)NC2CCCCC2)c2ccncc2)c(O)c1 (centres undefined)	21	19	13	-8	-14	-8	/
CCOc1cc(/C=N/Nc2cc(C)nc(-n3nc(C)cc3C)n2)ccc1O	32	53*	5	?	6	70*	-14%
COC(=O)C[C@@H]1CC[C@H]2[C@H](COc3ccc(NC(=O)Nc4cc(C)cc(C)c4)cc3C(=O)N2C)O1	6	64*	9	/	/	/	2%
CCCNC(=O)Nc1ccc2c(c1)C(=O)N(C)C[C@@H](OC)[C@H](C)CN(Cc1cncnc1)[C@H](C)CO2	/	1	-2	/	-7	/	/
COc1cccc(-c2cnc3c(c2)C(=O)N([C@H](C)CO)C[C@H](C)[C@H](CN(C)C(=O)NC2CCCC2)O3)c1	-22	-11	-11	/	-12	/	/
CCCNC(=O)Nc1ccc2c(c1)OC[C@H](C)N(C(=O)C1CC1)C[C@H](C)[C@@H](OC)CN(C)C2=O	-32	20	4	/	/	/	/
CC(=O)c1c(C)[nH]c(C(=O)Nc2nc(-c3ccc(Cl)cc3)cs2)c1C	-23	/	2	5	/	23	/
CO[C@H]1CN(C)C(=O)c2cc(NC(=O)c3cc(C)on3)ccc2OC[C@H](C)N(C(C)=O)C[C@@H]1C	/	8	1	/	5	/	/
Cc1noc(C)c1NC(=O)Nc1ccc2c(c1)C(=O)N([C@H](C)CO)C[C@@H](C)[C@@H](CN(C)Cc1ccc(C(=O)O)cc1)O2	/	-10	10	/	16	/	/
SMILES	PAX8 inh HTS	EWS-Fli block	LGR2 antag	TRPM1 prom inh	PGC1a acetyl inh	EBV LMP1 NFkB	DNA binding
O=C(C[C@@H]1CC[C@@H](NC(=O)c2ccc3c(c2)OCO3)[C@@H](CO)O1)NC1Cc2ccccc2C1	-9	-5	8	/	7	/	/
COc1cc2nc(C3CCC3)nc(N3CCN(c4ccccn4)CC3)c2cc1OC	/	/	/	-13	-6	10	/
COC(=O)c1cccc(NC(=O)/C=C/c2cccc([N+](=O)[O-])c2)c1	/	14	-7	-39	/	0	/
COc1cc(/C=N\Nc2nc(-c3ccc(C)cc3)c(NC(C)=O)s2)ccc1O	5	54*	-2	-13	-18	3	-11%
C[C@@H]1CN([C@H](C)CO)C(=O)Cc2cc(NC(=O)CCCCCC(=O)Nc3ccccc3N)ccc2O[C@@H]1CN(C)CC1CCCCC1	-1	61*	-7	/	-7	/	2%
C[C@@H]1CN([C@H](C)CO)C(=O)c2cc(NC(=O)CCCN(C)C)ccc2O[C@@H](C)CCCCO[C@@H]1CN(C)Cc1ccc(C(=O)O)cc1	-20	/	-4	/	9	/	/
O=C1C(Cc2ccccc2)NC(=S)N1Cc1ccccc1 (centres undefined)	9	9	-12	8	/	1	/
C[C@@H]1CN([C@@H](C)CO)C(=O)c2cccc(NC(=O)c3ccc(-c4nccs4)cc3)c2O[C@H]1CN(C)S(=O)(=O)c1cn(C)cn1	/	-6	0	/	4	/	/
CC(=O)Nc1ccc(/C=N/NC(=O)CC2CCCCC2)cc1	-12	-9	-22	/	-12	/	/
COc1cc2c(cc1OC)CN(C(=O)[C@H]1[C@@H]3C(=O)O[C@@H](c4ccccc4)[C@@H](c4ccccc4)N3[C@@H](c3ccc(O)cc3)[C@]13C(=O)Nc1ccccc13)CC2	18	8	/	/	-5	/	/
CCOc1ccc(NC(=O)c2cc(OC)nc3ccccc23)cc1	33	42	-17	11	/	8	/
COC(=O)C[C@H]1CC[C@@H]2[C@H](COc3ccc(NC(=O)Nc4cccc(Cl)c4)cc3C(=O)N2C)O1	-68	60*	27	/	4	/	-4%
C[C@@H]1CN([C@H](C)CO)C(=O)c2cc(N(C)C)ccc2O[C@H]1CN(C)Cc1ccc(C(=O)Nc2ccccc2N)cc1	4	65*	8	/	3	/	6%
C=CCCC(=O)N1C[C@H]2CON(C)[C@H]2C[C@H]1c1ccccc1Br	-11	-7	-3	-9	3	-4	/
